Screening results: PubChem, National Center for Advancing Translational Sciences (NCATS)
D1 antag – Antagonist of Human D 1 Dopamine Receptor: qHTS; HEK293 TREx D1 cells, calcium flux, dopamine EC80; hits give low values; AID 504652, 2011; activity change, negative = inhibition, % at 10 µM; hit rate 3.2% among 360,000; in the data active = activity change below about -30%; note: % is set by controls: 0 for no effect and ±100 for the full control effect
Target sequence (P21728 whole entry, looked up): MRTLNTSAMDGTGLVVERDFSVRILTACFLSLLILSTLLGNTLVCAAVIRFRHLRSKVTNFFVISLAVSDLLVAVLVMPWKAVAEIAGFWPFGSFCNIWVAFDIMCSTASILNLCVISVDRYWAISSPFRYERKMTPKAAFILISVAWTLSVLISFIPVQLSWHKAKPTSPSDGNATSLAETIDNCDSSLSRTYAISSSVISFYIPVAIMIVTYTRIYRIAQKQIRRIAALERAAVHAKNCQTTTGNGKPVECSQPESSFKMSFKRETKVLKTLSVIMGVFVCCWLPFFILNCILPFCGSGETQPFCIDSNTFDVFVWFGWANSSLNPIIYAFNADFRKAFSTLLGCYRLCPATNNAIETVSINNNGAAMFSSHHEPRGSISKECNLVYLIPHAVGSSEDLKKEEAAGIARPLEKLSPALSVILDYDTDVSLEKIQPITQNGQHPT
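Using tetracycline-induced force-coupled D1 Hek293 cells and a calcium dye, signals were followed for 180 s after compound, then for 180 s after EC80 dopamine, to detect inhibitors.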
D1 agonist – Allosteric Agonists of the Human D1 Dopamine Receptor: qHTS; D(1A) dopamine receptor (Homo sapiens), P21728; HEK293 T-REx D1 cells, calcium flux, agonist mode; activation, % at 2 µM; hit rate 1% among 360,000; note: 0% is about no effect
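Tetracycline-induced HEK293 TREx D1 cells, force-coupled to calcium signalling, were dye-loaded with a no-wash calcium kit. Compound was pin-added after a 10 s baseline. Fluorescence was read kinetically at 1 cycle/s for 180 s, with calcium rises flagged as agonism.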
D1 potentiator – Potentiators of Human D1 Dopamine Receptor: qHTS; D(1A) dopamine receptor (Homo sapiens), P21728; HEK293 TREx D1 cells, calcium flux, dopamine EC20 potentiation; potentiation, % at 10 µM; hit rate 0.036% among 360,000; in the data active = potentiation above about 30%; note: 0% is about no effect
TRHR enhancer – qHTS for Small Molecule Agonists and Allosteric Enhancers of Human TRH Receptor: Primary Screen for Enhancers. hit rate 0.66% among 360,000. Thyrotropin-releasing hormone receptor (Homo sapiens), P34981. TRHR cells, fluo-8 calcium fluorescence, EC20 TRH enhancement. enhancement, % at 2 µM. AID 493056, 2011; in the data active = enhancement above about 30%; note: 0% is about no effect
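TRHR-expressing cells loaded with fluo-8 calcium dye were read kinetically (ex 480/em 530) during compound addition, then stimulated with an EC20 of TRH (10 nM final). Enhancement of the Gq-mediated intracellular calcium response was scored.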
TRHR ag – qHTS for Small Molecule Agonists and Allosteric Enhancers of Human TRH Receptor: Primary Screen for Agonists | TRHR cells, calcium flux fluo-8, FDSS agonist mode | activation, % at 2 µM | hit rate 0.18% among 360,000; note: 0% is about no effect
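Fluo-8-loaded TRHR cells; 10 s baseline, compound added, kinetic Ca2+ fluorescence read 1/s, agonist mode.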
The depositor's hits bear a star. Rows were chosen to be rich in hits. Some 4.7% of all compounds tested hit in one or more screens of this group. Cut-off read from the data, not from the text of the source, unless noted: active = activation above about 30%; inactive = the rest.

What do the screens show for `COc1ccc(C(=O)COC(=O)C2CCN(S(=O)(=O)c3cccc4cccnc34)CC2)cc1`?
D1 antag: -69.9*; D1 agonist: 4.9; D1 potentiator: -5.6; TRHR enhancer: 7.0; TRHR ag: 0.8

What do the screens show for `COc1ccc(NS(=O)(=O)c2ccc(NC(=O)C3CCCO3)cc2)cc1` (stereo not drawn)?
D1 antag: 0.0; D1 agonist: 14.1; D1 potentiator: 1.1; TRHR enhancer: -5.5; TRHR ag: 1.2

What do the screens show for `COC(=O)c1ccc(CSc2ccc3nnc(-c4cccc(F)c4)n3n2)o1`?
D1 antag: -30.4*; D1 agonist: -1.0; D1 potentiator: -0.5; TRHR enhancer: -3.4; TRHR ag: 0.2

What do the screens show for `Cc1cc(C)cc(N(CC(=O)NC2CCCCC2)C(=O)c2ccc(C)s2)c1`?
D1 antag: -33.3*; D1 agonist: -0.2; D1 potentiator: -4.5; TRHR enhancer: -5.8; TRHR ag: -0.1

How did O=C(CCc1[nH]c2ccccc2c1Sc1ccccc1)NCCO do in these assays?
D1 antag: 5.6; D1 agonist: 47.6*; D1 potentiator: -6.6; TRHR enhancer: 0.4; TRHR ag: -1.0

Results for CCCN1CCN(C(=O)c2noc3c2COc2ccc(C)cc2-3)CC1 ?
D1 antag: -27.1; D1 agonist: 14.5; D1 potentiator: -2.7; TRHR enhancer: -1.4; TRHR ag: 0.2

Results for COc1ccccc1N1C(=O)C2C(C(=O)c3ccccc3)=NN(c3ccccc3OC)C2C1=O (stereo not drawn) ?
D1 antag: 8.4; D1 agonist: 78.4*; D1 potentiator: 0.0; TRHR enhancer: -1.3; TRHR ag: 27.5

What do the screens show for `Cc1nc2ccc(-c3ccccc3)cc2o1`?
D1 antag: -45.9*; D1 agonist: 0.6; D1 potentiator: -3.0; TRHR enhancer: -6.8; TRHR ag: -0.1

How did CCOC(=O)C(Oc1ccc2c(-c3ccccc3)cc(=O)oc2c1)c1ccccc1 (stereo not drawn) do in these assays?
D1 antag: -31.0*; D1 agonist: 5.3; D1 potentiator: -6.5; TRHR enhancer: -5.5; TRHR ag: 0.2

How did Cc1cccc(C)c1OCCCn1c(CCNC(=O)C2CCCCC2)nc2ccccc21 do in these assays?
D1 antag: 20.8; D1 agonist: 10.0; D1 potentiator: -1.9; TRHR enhancer: -6.3; TRHR ag: -2.2

Results for CCc1ccccc1NC(=O)c1ncoc1-c1ccco1 ?
D1 antag: 11.5; D1 agonist: 3.5; D1 potentiator: 1.5; TRHR enhancer: -2.2; TRHR ag: -0.7

How did COc1cccc2[nH]c3ccccc3c(=O)c12 do in these assays?
D1 antag: 1.7; D1 agonist: 1.3; D1 potentiator: -0.4; TRHR enhancer: -2.5; TRHR ag: 0.0

Results for CN1CCN(S(=O)(=O)c2cccc(C(=O)N(C)Cc3cccs3)c2)CC1 ?
D1 antag: -46.5*; D1 agonist: 2.8; TRHR enhancer: -5.7; TRHR ag: -0.5

How did Cc1cc(C(=O)N2CCCC(N3CCN(c4cccc(C(F)(F)F)c4)CC3)C2)n[nH]1 (stereo not drawn) do in these assays?
D1 antag: -49.7*; D1 agonist: 2.8; D1 potentiator: 0.2; TRHR enhancer: 4.3; TRHR ag: -0.3

What do the screens show for `O=[N+]([O-])c1cnccc1Nc1ccccc1`?
D1 antag: 2.4; D1 agonist: 2.1; D1 potentiator: 4.9; TRHR enhancer: 2.2; TRHR ag: -0.2

What do the screens show for `CN(C)c1ccnc(Oc2ccc(Cl)cc2)c1C#N`?
D1 antag: 7.6; D1 agonist: 21.0; D1 potentiator: -10.4; TRHR enhancer: 4.5; TRHR ag: -0.3

How did Cc1cc2c(s1)c1cnn(Cc3ccc(C(=O)O)cc3)c(=O)c1n2C do in these assays?
D1 antag: -4.8; D1 agonist: 6.9; D1 potentiator: 5.0; TRHR enhancer: 8.0; TRHR ag: -0.5

What do the screens show for `Cc1cc2c(s1)c1cnn(Cc3c(F)cccc3F)c(=O)c1n2C`?
D1 antag: -10.2; D1 agonist: 1.1; D1 potentiator: 7.2; TRHR enhancer: 0.5; TRHR ag: -0.4

Results for CC(C)N(c1nnc(N)s1)C(C)C ?
D1 antag: -31.2*; D1 agonist: -0.7; D1 potentiator: -6.2; TRHR enhancer: 6.4; TRHR ag: -0.1

How did COC(=O)c1sccc1NC(=S)OC do in these assays?
D1 antag: -6.4; D1 agonist: 3.4; D1 potentiator: -3.9; TRHR enhancer: 0.5; TRHR ag: -0.8

Results for C#Cc1ccc(C(=O)NCc2ccc(N3CCCC3=O)cc2)cc1 ?
D1 antag: -31.8*; D1 agonist: 6.5; D1 potentiator: -7.7; TRHR enhancer: 5.4; TRHR ag: -0.3

What do the screens show for `COc1ccc(C(Nc2ccccn2)c2ccc3ccc(C)nc3c2O)cc1C` (stereo not drawn)?
D1 antag: -6.6; D1 agonist: 6.7; D1 potentiator: -1.6; TRHR enhancer: -1.9; TRHR ag: 0.0

Results for CCc1nnc(NC(=O)c2ccc(OC)cc2OC)s1 ?
D1 antag: -30.2*; D1 agonist: 3.0; D1 potentiator: -2.7; TRHR enhancer: 1.6; TRHR ag: 0.3

How did CCc1cccc(NC(=O)CSc2n[nH]c(-c3ccccc3Cl)n2)c1 do in these assays?
D1 antag: -10.0; D1 agonist: 4.5; D1 potentiator: -1.4; TRHR enhancer: 3.3; TRHR ag: 0.1

What do the screens show for `Cc1sc(NC(=O)C2CCCCC2C(=O)O)c(C(N)=O)c1C` (stereo not drawn)?
D1 antag: -36.9*; D1 agonist: 0.7; D1 potentiator: -0.7; TRHR enhancer: -0.9; TRHR ag: 0.3

What do the screens show for `O=C(Nc1ccc([N+](=O)[O-])cc1)C1CC1(c1ccccc1)c1ccccc1` (stereo not drawn)?
D1 antag: -22.3; D1 agonist: 8.1; D1 potentiator: -3.4; TRHR enhancer: 1.0; TRHR ag: 0.7

What do the screens show for `COc1ccc(C)cc1NC(=O)CSc1nc2scc(C)c2c(=O)[nH]1`?
D1 antag: -31.2*; D1 agonist: 11.2; D1 potentiator: 4.6; TRHR enhancer: 4.9; TRHR ag: 1.6

How did Cc1c(C)n(CCc2ccccc2)c2ncnc(NCCCO)c12 do in these assays?
D1 antag: -32.1*; D1 agonist: -1.0; D1 potentiator: -7.2; TRHR enhancer: 5.5; TRHR ag: -0.8
